Our source for the activity change, negative = inhibition values is PubChem BioAssay AID1259415 (National Center for Advancing Translational Sciences (NCATS), 2018).

The whole screen tested about 410,000 compounds, of which about 18,000 (4.4%) were called active. Another 7% or so got no clear call; they are omitted. The full list was thinned out, with actives kept by preference. Values without a mark were called inactive. Cut-off read from the data, not from the text of the source: active = activity change below about -60%; inconclusive = no clear call, values can overlap the other calls; inactive = above about -39%.
% is set by controls: 0 for no effect and ±100 for the full control effect.

The nature of the assay: qHTS Assay for inhibitors of the human cytomegalovirus (HCMV). To be noted: HFF cells, HCMV-luciferase reporter, 72 h; at 57.5 µM; active compounds read low. The procedure, abridged: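 Cell-based, HFFs, 1000 cells/well, 16 h 37C; cpds in DMSO + HCMV-luc, MOI 1 PFU/cell; 72 h 37C; OneGlo luminescence after 5 min RT; norm. to buffer vs Salinomycin 10uM.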
In general terms: qHTS replaces the single test concentration by a dilution series.
As for `Cc1cccc(NC(=O)CSc2ncc(-c3ccccc3)[nH]2)c1C`, the activity change, negative = inhibition was 45.4%.
Regarding `COc1ccc(CCNC(=O)Cn2c(=O)n(-c3ccccc3)c(=O)c3c(C)c(C)sc32)cc1OC`, the activity change, negative = inhibition was -11.6%.
Then `CCCCN(CC)C(=O)CN(C)S(=O)(=O)c1cccc2nsnc12`, with 0.246%; and `O=C(NNc1ccccc1Cl)C(O)(c1cccc(C(F)(F)F)c1)c1cccc(C(F)(F)F)c1`, with -100% (active); and `CC(C)(C)C(=O)COC(=O)c1cc(S(=O)(=O)N2CCCCC2)ccc1N1CCOCC1`, with -11.9%.
Then `Cc1ccc2nc(/C(C#N)=C/c3ccccc3F)[nH]c2c1`, with 206%; and `CCn1c(CSCc2c(Cl)cccc2Cl)n[nH]c1=S`, with -67.6% (active); and `Cc1cccc(CNC(=O)c2cnc3sc(N4CCCCC4)nn3c2=O)c1`, with 27.1%.
To `Cc1ccc(S(=O)(=O)N(C)C)cc1NC(=O)c1ccccc1Br` belongs -5.46%; to `O=C(Nc1cccc(Cl)c1N1CCOCC1)c1cccnc1`, -21.6%.
Take `C=CCC[C@@H](CCCCC)OC(=O)/C=C/[C@@H](O)[C@H](O)C[C@H](O)CC=C`: the activity change, negative = inhibition was -0.272%.
Turning to `O=c1cc(CSc2ncn[nH]2)[nH]c2ccc(F)cc12`, the activity change, negative = inhibition is 10.7%.
Then `O=c1c(-c2ccc3c(c2)OCCO3)c(C(F)(F)F)oc2cc(O)cc(O)c12`, with -90.6% (active).
Then `CN(CC(=O)NCCN1CCOCC1)S(=O)(=O)c1ccc(F)cc1`, with -13.5%.
Consider `Nn1c(SCC(=O)NC2CCCc3ccccc32)nnc1C1CC1` (stereo unspecified), for which the activity change, negative = inhibition is 40.9%.
For the molecule `CC(=O)c1ccc(N2CCN(C3C(=O)c4ccccc4N3C(C)=O)CC2)cc1` (stereo unspecified), the activity change, negative = inhibition is 0%.
Then `N#CCC(=O)NC(=O)NCC1CC1`, with -12.8%.
To `CCN1CCN(c2ncc3c(n2)CC(c2ccccc2O)CC3=O)CC1` (stereo unspecified) belongs -2.14%; to `Cc1nc2c(C(=O)NCc3ccc4c(c3)OCO4)c[nH]n2c(=O)c1Cc1ccccc1F`, -7.59%; to `COc1ccc(-n2ncc3c2CC(C)(C)CC3NC(=O)CCc2c(C)nn(C)c2C)cc1` (stereo unspecified), -35%.
Then `CC1CCCN(CCOCCOc2ccccc2-c2ccccc2)C1` (stereo unspecified), with -71.7% (active); and `COc1ccccc1C(=O)Nc1c(C(=O)Nc2ccc(C)cc2)oc2ccccc12`, with 14.6%.
In the case of `CC(C)(c1ccccc1)c1ccc(OCCN)cc1`, the activity change, negative = inhibition is -107% (active).
Then `CN(C(=O)c1c(Cl)cnn1C)C12CC3CC(CC(C3)C1)C2`, with -18.8%; and `Cc1[nH]c(C)c(S(=O)(=O)N2CCN(c3cccc(C(F)(F)F)c3)CC2)c1C(=O)N1CCCC1`, with -9.51%; and `CCc1cc2c(NC(Cc3ccccc3)C(=O)O)ncnc2s1` (stereo unspecified), with 32.8%.
To `COc1ccc(Cn2ccnc2SCC(=O)Nc2ccc3c(c2)OCO3)cc1` belongs -2.47%.
Then `Cc1cc([N+](=O)[O-])nn1CC(=O)Nc1ccc(Cc2ccncc2)cc1`, with -63.5% (active); and `CC(=O)c1ccc(NC(=O)CSc2nc(-c3ccccc3F)nc3c2c(=O)n(C)c(=O)n3C)cc1`, with 0.932%.
For `CC(=O)N1CCc2cc(S(=O)(=O)NC(Cc3ccccc3)C(=O)NCc3ccc(C)cc3)ccc21` (stereo unspecified), the activity change, negative = inhibition was -12.2%.
For `Cc1ccc(/C=N/NC(=O)C(NC(=O)c2ccccc2)c2n[nH]c(=O)c3ccccc23)cc1` (stereo unspecified), the activity change, negative = inhibition is 19.8%.
Turning to `O=C(CSc1nnc(-c2ccncc2)n1-c1ccccc1)Nc1ccc(Cl)c(Cl)c1`, the activity change, negative = inhibition is -5.77%.
Then `CCC1(CC)NC(=O)N(CC(=O)OCC(=O)c2cc(C)c(C)cc2C)C1=O`, with -15.3%; and `CN1CCN(CCCNC(=O)c2ccc(/C=C3\Oc4ccccc4N(Cc4ccc(Cl)cc4)C3=O)cc2)CC1`, with -110% (active).
To `CCc1nnc2c3ccccc3nc(N3CCN(c4ccc(C)cc4C)CC3)n12` belongs 2.29%; to `CCn1c(CNC(=O)C23CC4CC(CC(C4)C2)C3)nnc1SCC(=O)Nc1ccc(OC)cc1`, 10%.
Then `Cc1ccc(-n2ncc3c(NCCCn4ccnc4)ncnc32)cc1Cl`, with 7.64%; and `CCc1ccc(CNC(=O)C2CCN(c3nn4cc(-c5ccc(F)cc5)nc4s3)CC2)cc1`, with 0%.
On to `CCOC(=O)c1[nH]c(C)c(CCC(=O)N2CCN(c3ccccc3)CC2)c1C`, for which the activity change, negative = inhibition is -11%.
As to `CCc1ccc(S(=O)(=O)Nc2cc3c(C(=O)OCc4ccccc4)c(C)oc3c3ccccc23)cc1`, the activity change, negative = inhibition was 8.24%.
As to `O=C(Cn1c(=O)n(-c2ccc(F)cc2)c(=O)c2sccc21)Nc1cccc(C(F)(F)F)c1`, the activity change, negative = inhibition is -5.68%.
To `CCCc1nn2c(=O)cc(COC(=O)c3ccc(NC(=O)C(C)Oc4ccccc4)cc3)nc2s1` (stereo unspecified) belongs -18.3%.
To `CC(C)c1nc(SCC(=O)Nc2cccc(C(=O)O)c2)c2c3c(sc2n1)CCCC3` belongs -5.06%; to `CSc1ncnc2c1ncn2CC(=O)C1CCC2C3CCC4=CC(=O)CCC4(C)C3CCC12C` (stereo unspecified), -83% (active).
To `Cc1ccc(C)c(N2CCN(C(=O)C3CCC(CNS(=O)(=O)c4cccs4)CC3)CC2)c1` (stereo unspecified) belongs -30%; to `CCOc1ccc(OCC)c(Nc2nc3ccccc3n3nnnc23)c1`, -1.18%; to `CCOC(=O)c1ccc(NC(=O)c2nc(SCc3ccc(F)cc3)ncc2Cl)cc1`, 13.6%.
Consider `O=C(CCCN1C(=O)/C(=C\c2ccccc2)SC1=S)Nc1ccccc1O`, for which the activity change, negative = inhibition was -94.8% (active).
Regarding `Cn1c(=O)n(Cc2c(F)cccc2Cl)c(=O)c2c1nc1n2CCN1c1ccc(F)cc1`, the activity change, negative = inhibition is 17.8%.
Then `CCOC(=O)CN1C(C(=O)c2ccccc2)=C(OC(=O)C(C)(C)C)c2ccccc2S1(=O)=O`, with -14%; and `COc1cc(-c2cc3n(C)c(C)c(CCC(=O)Nc4ccc(F)cc4)c(=O)n3n2)cc(OC)c1OC`, with -22.9%; and `COc1cccc(N=C2SC(C(=O)Nc3cccc(Cl)c3)CC(=O)N2C)c1` (stereo unspecified), with -4.69%.
To `COCCN(CCOC)c1nc(N)c2c(N)nc3c(c2c1C#N)CC(=O)N3Cc1ccc(Cl)cc1` belongs 30.8%.
Then `Cc1cc(C)c(NC(=O)CSc2nc3ccncc3[nH]2)c(C)c1`, with -3.75%; and `CCCSC1=C(C#N)C(c2ccccc2C)C(C(=O)OC)C(=O)N1` (stereo unspecified), with -10.3%; and `CC1CCCN(Cc2c(O)ccc3c(=O)c(Oc4ccc(C(C)(C)C)cc4)c(C(F)(F)F)oc23)C1` (stereo unspecified), with -38.5%.
`COc1cc(OC)cc(C(=O)N[C@H](C(=O)OCC(=O)NC(C)c2ccccc2)C(C)C)c1` (stereo partly specified): the activity change, negative = inhibition is -6.95%.
To `Cc1nc2ccccc2c(-c2ccccc2)c1C(=O)c1ccccc1` belongs -104% (active); to `COc1ccccc1NS(=O)(=O)c1ccc(C)c(C(=O)NCC(c2ccco2)N(C)C)c1` (stereo unspecified), -6.15%; to `Cc1onc(-c2c(Cl)cccc2Cl)c1C(=O)c1c[nH]c(C(=O)NC2CC2)c1`, 16.8%.
Then `COc1ccc(-c2cc(=O)oc3cc(OC(C)C(=O)NCC4CCC(C(=O)O)CC4)ccc23)cc1` (stereo unspecified), with 5.3%; and `COc1ccccc1NC(=O)CN1C(=O)c2ccccc2Sc2ccc(C(=O)N3CCCC3)cc21`, with 14.4%.
Then `COc1ccccc1CNS(=O)(=O)c1cc(Br)cc2c1N(C(C)=O)C(C)C2` (stereo unspecified), with -27.7%.
For `Fc1ccc(CSc2nnc(-c3cc4c(s3)-c3ccccc3CC4)o2)cc1`, the activity change, negative = inhibition was 20.4%.
Turning to `CC(=O)c1ccc(NC(=O)CCNS(=O)(=O)c2cc(Br)cnc2N)cc1`, the activity change, negative = inhibition is 31.8%.
As to `NC1=NC(=O)C(Cc2cccc(Cl)c2)S1` (stereo unspecified), the activity change, negative = inhibition is 4.67%.
To `Cc1ccccc1C(CC(=O)c1cccs1)C(C#N)C#N` (stereo unspecified) belongs -89.2% (active).
On to `CCC(=O)N1CCc2cc(CNS(=O)(=O)c3ccc(Br)s3)ccc21`, for which the activity change, negative = inhibition was -28.1%.
As to `CN(C(=O)CN1C(=O)S/C(=C\c2ccccc2F)C1=O)C1CCS(=O)(=O)C1` (stereo unspecified), the activity change, negative = inhibition is -18.9%.
To `C/C(=N\NC(=O)c1ccoc1C)c1ccccc1O` belongs -91.4% (active).
Then `CCn1c(C)c(C)c2cc(C(=O)NCCc3cc(OC)ccc3OC)ccc21`, with 0%.
To `COc1ccc(-c2cc(C(F)(F)F)n3nc(-c4ccccc4)cc3n2)cc1OC` belongs -15.9%; to `O=C(NNC(=O)c1ccccc1O)c1ccccc1O`, -97% (active).
Take `COc1ccc(NC(=O)CSc2nc3ccccc3n2CC(=O)N2CCCCC2C)cc1` (stereo unspecified): the activity change, negative = inhibition was -20.6%.
As for `CCC(C)Cn1c(O)cc2nn(-c3nc4ccccc4s3)c(=O)c-2c1C` (stereo unspecified), the activity change, negative = inhibition was -80.3% (active).
Then `COCC(C)n1c(SCc2ccc(C(=O)OC)o2)nc2ccccc2c1=O` (stereo unspecified), with -23%.
To `O=C(CSc1ccc(-c2ccc(F)cc2)nn1)Nc1ccc2c(c1)OCCO2` belongs 16.6%.
With `Cc1nc2c(-c3ccc(F)cc3)c(C)nn2c(C)c1CCC(=O)NCc1ccco1`, the activity change, negative = inhibition was -13.3%.
To `COc1cccc(-c2nc(S(=O)(=O)c3ccc(C)cc3)c(NCc3ccccc3)o2)c1` belongs 2.24%.
Regarding `CC(C)Nc1nnc(SCC(=O)/C=C2\N(C)c3ccccc3C2(C)C)s1`, the activity change, negative = inhibition was -65.1% (active).
To `CC1CCN(C(=O)COC(=O)c2cc(=O)[nH]c3ccccc23)CC1` belongs 10.6%.
Then `NS(=O)(=O)c1ccc(CCNC(=O)CCCCCn2c(=O)[nH]c3ccccc3c2=O)cc1`, with 34%.
As to `CC(C)[C@H]1COCCS(=O)(=O)N1Cc1ccccc1-c1cccc2c1sc1ccccc12`, the activity change, negative = inhibition is -19%.
Then `COc1ccc(CCNC(=O)c2nnc(CS(=O)(=O)c3ccccc3)o2)cc1OC`, with -33.4%; and `CCCOc1ccc(Cc2c(Cl)nc(SC)nc2NC)cc1`, with -93.9% (active).
To `COc1ccc(CCNC(=O)NS(=O)(=O)c2ccc(C)cc2)cc1OC` belongs 12.4%.
